PubChem BioAssay (EPA / NIEHS)
Records with an inconclusive call do not appear. Active and inactive are the calls of the source. How the source made its calls: active means hit-call score of the fitted dose curve at least 0.9, where 1 is the maximum; inconclusive means response in the unintended direction; inactive means score below 0.9.

assay: TOX21_TRB_BLA_Antagonist_Followup_viability: Viability Assessment in the Tox21 Thyroid Hormone Receptor beta Antagonism Beta-lactamase (BLA) Follow-Up Assay (AID 2283961)
Text: The GeneBLAzer TRb-UAS-bla HEK293T assay kit for human TRb (ThermoFisherScientific Catalog No. K1684) was used as a secondary assay for specificity (TRb-bla).This assay contained the ligand-binding domain (LBD) of the human TRb fused to the DNA-binding domain of GAL4 stably integrated in the GeneBLAzer UAS-bla HEK293Tcell line. The reporter gene, b-lactamase, is under the transcriptional control of a UAS that binds the GAL4 DNA-binding domain. A cell viability assay was run in parallel for these cells as well using the CellTiter-Glo viability assay kit.TOX21_TRB_BLA_Antagonist_Followup_viability is a component of the TOX21_TRB_BLA_Antagonist_Followup assay. This component measures cell viability using the CellTiter-Glo Luciferase-coupled ATP quantitation.TOX21_TRB_BLA_Antagonist_Followup_viability used a type of viability reporter where loss-of-signal activity can be used to understand changes in the cell viability. Furthermore, this assay endpoint can be referred to as a secondary readout, because this assay has produced multiple assay endpoints where this one serves a viability function. To generalize the intended target to other relatable targets, this assay endpoint is annotated to the cell cycle intended target family, where the subfamily is cytotoxicity.
Cell Media Required: Growth (90% DMEM/F-12, 10% Fetal Bovine Calf Serum, 100U/ml Penicillin, 100 ug/ml Streptomycin), Assay (10ng/mL sodium selenite, 10 ug/mL humanapo-transferrin, 10 uM ethanolamine, 10 ug/mL insulin, 500 ug/mL bovine serum albumin (BSA))Assay Protocol: TRb-bla cells were dispensed at 3,000 cells/well in 5 uL of the assay medium containing phenol red-free DMEM with 2% charcoal-stripped FBS in 1,536-well black-wall/clear-bottom plates using an FRD. After 5-h incubation at 37C/5% CO2 for cell attachment to the well bottom, 23nL of follow-up compounds dissolved in DMSO, 11 concentrations in triplicate, and the positive control (T3; agonist format) were transferred to the assay plates using a Pintool station. The assay plates were incubated at 37C/5% CO2 for 18h. One microliter LiveBLAzer FRET-B/G CCF4-AM substrate was added to each well using an FRD. After 2-h incubation at room temperature, the fluorescence intensity was measured using an Envision plate reader. Data were expressed as the ratio of 460:530nm. The cytotoxicity of the compounds was measured in the same plates by adding 4 uL of CellTiter-Glo reagent to each well and incubating the plates at room temperature for 30 min. The luminescence intensity was measured using a ViewLux plate reader.For the luciferase reporter gene assay, 5 uL/well (agonist format) and 4 uL/well (antagonist format) ONE-Glo reagent (Promega Corporation) was added using an FRD and after 30-min incubation at room temperature, the luminescence intensity was measured using a ViewLux plate reader. Data were expressed as relative fluorescence units (cell viability assay) and relative luminescence units (luciferase reporter assay).

Compound | AC50 | outcome
CCCCCCCCCCn1cc[n+](C)c1 | 7.88 µM (active) | 
CC[C@]1(O)CC[C@H]2[C@@H]3CCC4=CCCC[C@@H]4[C@H]3CC[C@@]21C |  | inactive
CCC(COC(=O)c1cc(OC)c(OC)c(OC)c1)(c1ccccc1)N(C)C (configuration not stated) |  | inactive
COc1cc([C@@H]2c3cc4c(cc3[C@@H](O)[C@H]3COC(=O)[C@H]23)OCO4)cc(OC)c1O |  | inactive
CC(=O)[C@H]1CC[C@H]2[C@@H]3CC[C@@H]4C[C@H](O)CC[C@]4(C)[C@H]3CC[C@]12C |  | inactive
O=c1oc2ccccc2c(O)c1Cc1c(O)c2ccccc2oc1=O |  | inactive
C=CC[C@]1(O)CC[C@H]2[C@@H]3CCC4=CC(=O)CCC4=C3C=C[C@@]21C |  | inactive
CN1C(=O)[C@@H](NC(=O)c2cc3ccccc3[nH]2)N=C(c2ccccc2)c2ccccc21 |  | inactive
CCN(CC)CCO[C@H]1CC[C@@]2(C)C(=CC[C@@H]3[C@@H]2CC[C@]2(C)C(=O)CC[C@@H]32)C1 |  | inactive
O=C(N[C@@H]1N=C(c2ccccc2F)c2cccc3c2N(CC3)C1=O)c1cc2ccccc2[nH]1 |  | inactive
COC1=CC(=O)O[C@@H](/C=C/c2ccc3c(c2)OCO3)C1 |  | inactive
O=C1OC2(c3cc(Br)c(O)cc3Oc3c2cc(Br)c(O)[c]3[Hg])c2ccccc21 (configuration not stated) |  | inactive
